According to PubChem BioAssay (NCI):
About 83,000 compounds went through this panel and 20% of them were active in at least one assay; those are over-represented in the sample as a whole.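 Treatment: one concentration, 48 hours, 96-well format. Scoring: percent growth, with anything below 10 considered active.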 Active and inactive are the calls of the source.

What was measured:
Assay in all cases: NCI-60 one-dose screen, 48 h (100 = growth as untreated, 0 = no growth, -100 = all killed)
Settings in all cases: 10 µM unless noted
[1] = tested on: RPMI-8226 leukemia
[2] = tested on: OVCAR-5 ovarian
[3] = tested on: OVCAR-4 ovarian
[4] = tested on: SK-OV-3 ovarian
[5] = tested on: IGROV1 ovarian
[6] = tested on: OVCAR-3 ovarian
[7] = tested on: HS 578T breast
[8] = tested on: NCI/ADR-RES ovarian
[9] = tested on: T-47D breast
[10] = tested on: BT-549 breast
[11] = tested on: SW-620 colon
[12] = tested on: MCF7 breast
[13] = tested on: HCT-116 colon
[14] = tested on: KM12 colon
[15] = tested on: OVCAR-8 ovarian
[16] = tested on: MDA-MB-435 melanoma
[17] = tested on: HCC-2998 colon

Measured: growth

FC(F)(F)c1cc(-c2nnc3n2N=C(Cl)CS3)cc(C(F)(F)F)c1
inactive: [1] 95.6% | [2] 114% | [3] 123% | [4] 99.9% | [5] 114% | [6] 116% | [7] 105% | [8] 99.1% | [9] 84.5% | [10] 88.4% | [11] 89.7% | [12] 94.3% | [13] 90.5% | [14] 109%

CN(C)CCCN1c2ccccc2CCc2ccccc21
inactive: [15] 97.4% | [2] 103% | [3] 68.7% | [4] 94.1% | [5] 94.8% | [6] 116% | [7] 103% | [8] 107% | [9] 91.8% | [10] 95.8% | [16] 102% | [11] 111% | [12] 80.5% | [13] 96.6% | [14] 103%

CCOC(=O)c1cnc(SCC)nc1SC#N
inactive: [15] 96.8% | [2] 94% | [4] 115% | [5] 98.7% | [6] 87.3% | [7] 121% | [8] 100% | [9] 80.8% | [10] 115% | [16] 77.5% | [12] 87.7% | [13] 64.2% | [17] 108% | [14] 101%

CC1=CCC2C1CC=C(C)C(CC[C@H]1[C@@](C)(O)CCC3OC(C)(C)[C@H](OC(=O)c4ccccc4)CC[C@@]31C)C2(C)C (stereo not given in full)
inactive: [15] 87.4% | [2] 100% | [3] 71.5% | [4] 93.8% | [5] 102% | [6] 72.8% | [7] 110% | [8] 95% | [9] 74.4% | [10] 106% | [16] 86.8% | [12] 74.9% | [13] 51.5% | [17] 97.9% | [14] 98.9%

Cn1c(=O)c2c(nc(N/N=C/c3ccccc3Cl)n2C)n(C)c1=O
inactive: [1] 111% | [15] 98.6% | [2] 95.7% | [3] 115% | [4] 110% | [5] 102% | [6] 119% | [7] 137% | [8] 97.3% | [10] 102% | [16] 109% | [11] 108% | [12] 96.2% | [13] 97.5% | [14] 140%

COc1ccc(/C=C/c2nc(NCCCN(C)C)c3ccccc3n2)cc1
inactive: [15] 79.8% | [2] 76.9% | [3] 62.9% | [4] 121% | [5] 49.9% | [6] 79.4% | [7] 90.5% | [8] 87.9% | [9] 81.1% | [10] 47.3% | [13] 38% | [14] 32.1%
active: [1] 0.379% | [16] -57.9% | [11] 4.57% | [12] -67%

NNc1ccc(S(N)(=O)=O)cc1
inactive: [1] 82.4% | [2] 102% | [3] 110% | [4] 104% | [5] 110% | [6] 111% | [7] 110% | [8] 94.2% | [9] 89.4% | [10] 101% | [16] 104% | [11] 97.3% | [12] 98% | [13] 90.7% | [14] 105%

COc1ccc(-n2nc(C(=O)Nc3ccc(F)cc3)nc2-c2cc(OC)c(OC)c(OC)c2)cc1
inactive: [1] 96.8% | [2] 97.8% | [3] 90.5% | [4] 94.8% | [5] 98.1% | [6] 92.4% | [7] 89.3% | [8] 85% | [9] 75.3% | [10] 73% | [11] 96.6% | [12] 91.8% | [13] 80.9% | [14] 96%

CC(C)[C@@H]1C=C2CC[C@H]3[C@](C)(CN)CCC[C@]3(C)[C@H]2CC1
inactive: [1] 20.7% | [15] 82.3% | [2] 111% | [3] 77.3% | [4] 113% | [5] 92.2% | [6] 44.4% | [7] 74.6% | [8] 106% | [9] 53.8% | [10] 90.7% | [13] 31.3% | [14] 37.8%
active: [16] -23% | [11] -65.8% | [12] -44.3% | [17] -40.1%

CCCCCCCCCCCCCC
inactive: [1] 103% | [2] 108% | [3] 103% | [4] 104% | [5] 117% | [6] 122% | [7] 106% | [8] 96.9% | [9] 101% | [10] 112% | [16] 104% | [11] 104% | [12] 91.1% | [13] 102% | [17] 97.8% | [14] 115%

N/C(=C\C(=O)n1nc(-c2ccccc2)cc1N)c1ccccc1
inactive: [1] 42.8% | [15] 60.6% | [2] 70.9% | [3] 72% | [4] 65.5% | [5] 16.5% | [6] 20.2% | [8] 17% | [10] 30.1% | [11] 36.1% | [12] 35% | [13] 27.4% | [17] 43.9% | [14] 30%
active: [7] -6.87% | [16] -0.658%

COc1ccc2nc(-c3ccc(-c4noc(-c5ccc(Cl)cc5)n4)cc3)[nH]c2c1
active: [3] -25.9%
inactive: [1] 101% | [15] 74.1% | [2] 92.6% | [4] 90.7% | [5] 78.1% | [6] 64.9% | [7] 62.1% | [8] 47.1% | [10] 74.8% | [16] 60.2% | [11] 49.6% | [12] 46.4% | [13] 51.3% | [17] 93.6% | [14] 53.3%

O=C(Nc1cccc(-n2ccc3c(NC(=O)c4ccccc4)nccc32)c1)c1ccc(Cl)c(Cl)c1
inactive: [4] 18.7%
active: [1] -51.3% | [2] -36.4% | [3] -88.7% | [5] -52.1% | [6] -81.3% | [8] -28.1% | [9] -55.4% | [10] -75.7% | [16] -78.1% | [11] -80.3% | [12] -83.6% | [13] -97.6% | [17] -90.9% | [14] -75.2%

NC(N)=N/N=C/c1cccc(Cl)c1Cl
inactive: [15] 87.5% | [2] 85% | [4] 80% | [5] 86.5% | [6] 72.8% | [7] 71.3% | [8] 75.7% | [9] 81.5% | [10] 65.9% | [12] 17.6% | [13] 67.9% | [14] 10.5%
active: [16] 4.26% | [11] -4.72% | [17] 7.38%

CCC(=O)OCc1ccc(OC)cc1
inactive: [2] 95% | [3] 107% | [4] 108% | [5] 102% | [6] 110% | [7] 135% | [8] 99.4% | [9] 103% | [10] 104% | [16] 112% | [11] 111% | [12] 107% | [13] 98.7% | [14] 137%

O=C(CCCN1CCC(O)(c2ccc(Br)cc2)CC1)c1ccc(F)cc1
inactive: [1] 73.4% | [15] 79.3% | [2] 80% | [3] 64.7% | [4] 86% | [5] 74% | [6] 90% | [8] 74% | [9] 70.5% | [10] 60.6% | [16] 65.4% | [11] 78.1% | [12] 70.4% | [13] 38.9% | [17] 71% | [14] 83.5%

CCOC(=O)c1ccc2c(c1)[n+](=O)c(C(=O)c1ccc3ccccc3c1)c(C(F)(F)F)n2[O-]
active: [1] -66.8% | [15] 3.25% | [2] -98.5% | [3] -65.8% | [4] -100% | [5] -82.9% | [6] -99.6% | [7] -45.7% | [8] -86.4% | [9] -91.1% | [10] -48.5% | [16] -78% | [12] -93.1% | [13] -100% | [17] -97.6% | [14] -92%

COc1cc(NC(=O)CSc2nc3ccc(Cl)cc3c(=O)n2Cc2ccccc2)cc(OC)c1OC
inactive: [15] 68.7% | [2] 85.4% | [3] 81.1% | [4] 72% | [5] 84.9% | [6] 77.7% | [7] 47.4% | [8] 67.7% | [10] 31.2% | [16] 78.2% | [11] 81.6% | [12] 70.2% | [13] 51.6% | [17] 90.5% | [14] 51.5%

O=P(O)(O)C(O)(Cc1cccnc1)P(=O)(O)O
inactive: [1] 98.2% | [15] 94.6% | [2] 118% | [4] 111% | [5] 95.8% | [6] 100% | [8] 102% | [9] 76.6% | [10] 86.3% | [16] 97.6% | [11] 98.7% | [12] 91.2% | [13] 106% | [17] 119% | [14] 100%

O=C(N/N=C/c1ccc([N+](=O)[O-])o1)c1ccc(O)cc1
active: [16] -79.5%
inactive: [1] 39.8% | [15] 17.6% | [2] 78.7% | [3] 42% | [4] 63.8% | [5] 30.5% | [6] 23.4% | [8] 36.6% | [9] 44.2% | [10] 59.4% | [11] 18.2% | [12] 26.1% | [13] 11.4% | [17] 62.9% | [14] 33%
